“And” between values parts separate entries of the source, which are not always exact repeats. Equal values may be shown once. Unmarked numbers belong to inactive results. Records with an inconclusive call do not appear. A call without a number means that no potency is given here. The source made the active and inactive calls. Unless noted, calls come from the whole dose curve; as a rule, active = well fitted curve in the direction sought with a large enough effect; inconclusive = small, poorly fitted or top-dose-only effect, or another doubt; inactive = no such curve, though single readings can be large; an effect the other way counts as inactive or inconclusive.
Key:
[1] = Cell Viability - Jurkat (AID 426;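 active = dose-dependent loss of cell ATP signal giving a full or clear fitted curve, ranked by lower potency value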;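 note: potency is the fitted concentration of half-maximal effect; cells exposed to compound for 40 hours at 37 °C before ATP read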); details: qHTS
Outline: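 Seed 5000 Jurkat E6-1 cells/well; add compound; incubate 40 hr at 37 °C; add CellTiter-Glo; wait 20 min at room temperature; read luminescence. Fit concentration-response with Hill equation for AC50.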

[2] = Cell Viability - Hek293 (AID 427;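 active = compounds whose dose-response curve shows a full or clear partial loss of cell viability, called from curve shape rather than a numeric limit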;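 note: potency is the fitted concentration of half-maximal effect; cells exposed to compound for 40 hours at 37 °C before reading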); details: qHTS
Outline: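 Luminescent ATP read-out (CellTiter-Glo, 20 min RT) after 40 hr compound exposure at 37 °C in complete medium. Signal normalized to DMSO (basal) and 100 uM tamoxifen (100% inhibition); concentration-response fitted with the standard Hill equation to give AC50.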

[3] = Cellular Toxicity (caspase-3) BJ (AID 658); details: BJ fibroblasts, luminescence; Potency: caspase-3 activation; series mostly up to 91.7 µM
Outline: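 Luminescent aminoluciferin-substrate cleavage reports caspase 3/7 activity in normal human BJ fibroblasts after 16 hr compound exposure at 37 °C. Normalized to DMSO (basal) and 10 uM staurosporine (100%); AC50 from Hill fit of concentration-response.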

[4] = Cellular Toxicity (caspase-3) Hek293 (AID 664); details: HEK293 caspase-3 activation, DMSO = 0%, 100 µM tamoxifen = 100%; at 92.2 µM (top of the series);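 note: cells exposed to compound for 16 h at 37 °C before readout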
Outline: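 Activation of caspase-3/7 is measured as increased luminescence from cleaved peptide-aminoluciferin substrate in HEK293 cells treated 16 hours at 37 °C. AC50 values come from Hill-equation fits of concentration-response data.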

[5] = target: Cytochrome P450 3A4 (Homo sapiens) (UniProt P08684); test: qHTS Assay for Inhibitors and Substrates of Cytochrome P450 3A4 (AID 884); details: recombinant CYP3A4, Luciferin-PPXE luminescence; series mostly up to 57.1 µM; note: nearly all actives have a fitted effect of over 50% in size
Cytochrome P450 3A4 (Homo sapiens), sequence (P08684 whole entry, looked up): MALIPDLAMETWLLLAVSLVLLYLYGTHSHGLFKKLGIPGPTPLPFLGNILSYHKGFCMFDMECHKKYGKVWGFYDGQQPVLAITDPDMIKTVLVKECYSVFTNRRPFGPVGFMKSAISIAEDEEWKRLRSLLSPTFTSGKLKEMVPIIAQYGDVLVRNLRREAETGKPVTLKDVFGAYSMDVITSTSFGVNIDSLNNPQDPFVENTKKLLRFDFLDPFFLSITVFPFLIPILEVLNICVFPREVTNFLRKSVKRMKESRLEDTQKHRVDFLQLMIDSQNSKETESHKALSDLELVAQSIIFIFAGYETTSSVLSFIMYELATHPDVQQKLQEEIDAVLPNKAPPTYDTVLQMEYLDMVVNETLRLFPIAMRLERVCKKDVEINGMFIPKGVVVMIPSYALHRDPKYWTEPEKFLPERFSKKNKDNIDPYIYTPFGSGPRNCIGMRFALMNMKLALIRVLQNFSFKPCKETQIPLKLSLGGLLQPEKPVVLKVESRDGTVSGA
Outline: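 20 nM human CYP3A4 with 25 uM Luciferin-PPXE (at KM) in 200 mM KPO4, preincubated 10 min with compound; NADPH regeneration started a 60 min RT reaction. Luciferin detected by luminescence, normalized to 57 uM ketoconazole as full inhibition.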

[6] = Cell Viability - LYMP1-002 - Assay at 16 hr (AID 948); details: LYMP1-002 lymphoblastoid cell viability; series mostly up to 92.2 µM; note: potency is the fitted concentration of half-maximal effect
Outline: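 ATP luminescence (CellTiter-Glo) was measured after 16 hr compound exposure at 37 C of 2500 lymphoblastoid LYMP1-002 cells per well. Concentration-response curves were fitted with the Hill equation to give AC50.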

[7] = Cell Viability - LYMP1-002 - Assay at 24 hr (AID 993); details: LYMP1-002 lymphoblastoid cells viability; series mostly up to 92.2 µM; note: potency is the fitted concentration of half-maximal effect
Outline: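 qHTS, LYMP1-002 lymphoblastoid, 24 h cpd, 37 C, CellTiter-Glo ATP luminescence; AC50 via Hill eq.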

[8] = target: Peroxisome proliferator-activated receptor gamma (Homo sapiens) (UniProt P37231); test: qHTS assay for small molecule agonists of peroxisome proliferator-activated receptor gamma signaling (AID 588536; active = well fitted curve in the direction sought with a large enough effect in the signal ratio, with a control signal flat, not every such curve was filed as active; the % refers to the signal ratio); details: HEK293 PPARg-UAS-bla, beta-lactamase ratio, 16 h, percent of rosiglitazone response, DMSO as zero; series mostly up to 76.7 µM
Peroxisome proliferator-activated receptor gamma (Homo sapiens), sequence (P37231 whole entry, looked up): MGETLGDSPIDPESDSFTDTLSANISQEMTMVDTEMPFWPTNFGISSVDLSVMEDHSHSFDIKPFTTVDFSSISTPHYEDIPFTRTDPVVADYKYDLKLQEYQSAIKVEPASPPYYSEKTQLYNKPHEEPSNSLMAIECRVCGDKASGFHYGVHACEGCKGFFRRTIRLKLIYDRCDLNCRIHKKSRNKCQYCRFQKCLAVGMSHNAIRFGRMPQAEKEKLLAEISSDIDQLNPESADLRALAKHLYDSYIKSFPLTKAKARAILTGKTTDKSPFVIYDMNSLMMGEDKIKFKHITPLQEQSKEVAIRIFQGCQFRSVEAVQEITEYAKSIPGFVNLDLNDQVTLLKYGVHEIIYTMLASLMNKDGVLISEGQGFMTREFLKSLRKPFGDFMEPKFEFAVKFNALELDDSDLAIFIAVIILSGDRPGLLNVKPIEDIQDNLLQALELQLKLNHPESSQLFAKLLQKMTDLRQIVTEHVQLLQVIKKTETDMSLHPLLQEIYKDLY
Outline: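 PPAR-gamma-UAS-bla HEK293 cells in medium with 1% charcoal/dextran-treated FBS were exposed to compounds for 16 h at 37 C. Beta-lactamase activity was read with CCF4 substrate (405 nm excitation, 460/530 nm emission).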

[9] = target: Voltage-gated inwardly rectifying potassium channel KCNH2 (Homo sapiens) (UniProt Q12809); test: qHTS Assay for Small Molecule Inhibitors of the Human hERG Channel Activity (AID 588834); details: U2OS BacMam hERG, FluxOR thallium flux fluorescence; series mostly up to 92.2 µM;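 note: top concentration of the series differs between compounds; lower thallium flux fluorescence means stronger hERG block; nearly all actives have a fitted effect of over 50% in size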
Voltage-gated inwardly rectifying potassium channel KCNH2 (Homo sapiens), sequence (Q12809 whole entry, looked up): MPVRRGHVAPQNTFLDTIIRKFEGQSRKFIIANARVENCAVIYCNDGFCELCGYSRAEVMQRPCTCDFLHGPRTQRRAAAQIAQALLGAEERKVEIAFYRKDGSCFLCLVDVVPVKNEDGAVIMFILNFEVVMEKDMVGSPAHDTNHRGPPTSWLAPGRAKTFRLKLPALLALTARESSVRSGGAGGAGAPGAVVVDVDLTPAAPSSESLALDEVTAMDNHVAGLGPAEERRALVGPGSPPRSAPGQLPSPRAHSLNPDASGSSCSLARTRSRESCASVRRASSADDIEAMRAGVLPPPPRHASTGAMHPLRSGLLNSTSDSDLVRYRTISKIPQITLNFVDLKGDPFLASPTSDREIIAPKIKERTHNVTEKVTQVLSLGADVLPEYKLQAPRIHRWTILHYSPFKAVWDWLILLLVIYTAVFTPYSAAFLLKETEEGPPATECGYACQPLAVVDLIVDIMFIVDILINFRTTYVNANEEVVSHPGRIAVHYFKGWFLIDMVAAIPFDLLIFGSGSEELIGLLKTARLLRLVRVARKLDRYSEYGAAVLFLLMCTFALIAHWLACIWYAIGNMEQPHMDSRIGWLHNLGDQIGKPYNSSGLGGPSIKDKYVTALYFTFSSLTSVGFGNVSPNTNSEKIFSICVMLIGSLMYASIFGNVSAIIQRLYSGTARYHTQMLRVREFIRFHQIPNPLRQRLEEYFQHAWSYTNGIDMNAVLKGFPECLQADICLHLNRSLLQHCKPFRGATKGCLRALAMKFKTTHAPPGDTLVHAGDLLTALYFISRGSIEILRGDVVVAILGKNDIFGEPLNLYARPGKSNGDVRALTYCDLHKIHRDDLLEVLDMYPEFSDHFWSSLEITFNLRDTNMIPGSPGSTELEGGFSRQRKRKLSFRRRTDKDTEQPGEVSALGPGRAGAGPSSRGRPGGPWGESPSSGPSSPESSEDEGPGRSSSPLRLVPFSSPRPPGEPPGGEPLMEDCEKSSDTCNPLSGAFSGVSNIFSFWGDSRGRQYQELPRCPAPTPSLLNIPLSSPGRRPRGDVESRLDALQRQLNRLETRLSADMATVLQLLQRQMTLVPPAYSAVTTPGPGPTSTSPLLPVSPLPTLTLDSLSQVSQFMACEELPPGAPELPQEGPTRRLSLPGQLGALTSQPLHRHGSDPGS
Outline: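 Kinetic FDSS fluorescence; U2OS + hERG BacMam (~100 virus particles/cell); FluxOR Tl+ flux; ~10 min cpd; AC50 (Hill).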

[10] = qHTS assay for small molecule agonists of the antioxidant response element (ARE) signaling pathway (AID 651741; active = well fitted activation curve with a large enough effect in the signal ratio; the % refers to the signal ratio; note: potency is the fitted concentration of half-maximal effect); details: HepG2 ARE-bla reporter, beta-lactamase FRET ratio, 16 h; series mostly up to 96 µM
Outline: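 ARE-bla HepG2 cells (beta-lactamase reporter under ARE control) were plated at 2,000 cells/well, preincubated 5 h at 37 C/5% CO2, then treated with DMSO-dissolved compounds for 16 h at 37 C; LiveBLAzer B/G FRET substrate added, fluorescence read after 2 h at room temperature.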

[11] = qHTS assay for small molecule activators of the nuclear factor-kappa B (NF-kB) signaling pathway (AID 651749; active = well fitted activation curve with a large enough effect in the signal ratio; the % refers to the signal ratio); details: NF-kB-bla ME-180 cells, beta-lactamase FRET ratio, 16 h; active compounds read high
Outline: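 ME-180 cells stably carrying a beta-lactamase reporter under an NF-kB response element were exposed to compound or DMSO vehicle for 16 hr at 37C, 5% CO2. Pathway activation was read by FRET, since reporter expression disrupts FRET.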

[12] = target: Tumor necrosis factor (Homo sapiens) (UniProt P01375); test: qHTS assay to identify small molecules that stimulate Tumor Necrosis Factor-alpha (TNF-alpha) secretion (AID 651757; active = well fitted curve in the direction sought with a large enough effect in the signal ratio; the % refers to the signal ratio); details: Human cells, HTRF 665/615 ratio; series mostly up to 92.2 µM
Tumor necrosis factor (Homo sapiens), sequence (P01375 whole entry, looked up): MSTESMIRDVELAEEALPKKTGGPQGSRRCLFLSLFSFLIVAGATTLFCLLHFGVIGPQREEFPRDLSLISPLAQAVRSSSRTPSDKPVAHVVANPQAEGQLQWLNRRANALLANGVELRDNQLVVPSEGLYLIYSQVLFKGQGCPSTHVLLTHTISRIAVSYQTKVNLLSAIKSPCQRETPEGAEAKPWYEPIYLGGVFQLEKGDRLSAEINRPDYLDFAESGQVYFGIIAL
Outline: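 Secreted TNF-alpha from compound-treated THP-1 cells (17 hrs, 37 C) was quantified with a homogeneous time-resolved fluorescence antibody assay.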

[13] = target: Nuclear receptor ROR-gamma (Homo sapiens) (UniProt P51449); test: qHTS assay for small molecule antagonists of the retinoid-related orphan receptor gamma (ROR-gamma) signaling pathway (AID 651802); details: ROR-gamma antagonist cell reporter assay; series mostly up to 92.2 µM; note: nearly all actives have a fitted effect of over 60% in size; note: potency is the fitted concentration of half-maximal effect
Nuclear receptor ROR-gamma (Homo sapiens), sequence (P51449 whole entry, looked up): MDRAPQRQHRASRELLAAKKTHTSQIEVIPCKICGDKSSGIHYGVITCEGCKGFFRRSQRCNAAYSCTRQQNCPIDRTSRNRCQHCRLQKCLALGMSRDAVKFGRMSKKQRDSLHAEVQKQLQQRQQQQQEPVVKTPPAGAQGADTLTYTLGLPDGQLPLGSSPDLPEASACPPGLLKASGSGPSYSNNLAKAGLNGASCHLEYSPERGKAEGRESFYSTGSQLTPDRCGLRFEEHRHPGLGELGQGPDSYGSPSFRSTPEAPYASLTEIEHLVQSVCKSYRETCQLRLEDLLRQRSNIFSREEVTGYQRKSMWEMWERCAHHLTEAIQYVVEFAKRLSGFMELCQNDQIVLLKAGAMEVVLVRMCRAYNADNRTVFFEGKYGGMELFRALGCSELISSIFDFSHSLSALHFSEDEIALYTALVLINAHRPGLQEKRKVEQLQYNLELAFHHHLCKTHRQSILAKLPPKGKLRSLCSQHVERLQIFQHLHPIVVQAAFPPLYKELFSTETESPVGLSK
Outline: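 Antagonism is scored as a fall in luminescence from a RORE-luciferase reporter in CHO cells expressing ROR under a TET-inducible promoter, measured 16hr after doxycycline induction in the presence of compound.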

[14] = qHTS assay for small molecule antagonists of the retinoid-related orphan receptor gamma (ROR-gamma) signaling pathway - cell viability counter screen (AID 720652; active = well fitted curve in the direction sought with a large enough effect in the repeat runs; an effect the other way counts as inactive or inconclusive;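 note: CHO reporter cells with doxycycline-induced ROR-gamma expression; compound exposure lasted 16 hr before ATP read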); details: RORgamma reporter cell line viability counter screen; series mostly up to 92.2 µM
Outline: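 Cytotoxicity is quantified via intracellular ATP (CellTiter-Glo luminescence) in doxycycline-induced CHO ROR response element-luciferase reporter cells treated with compound for 16 hr at 37 C, 5% CO2.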

[15] = qHTS assay for small molecule activators of the human pregnane X receptor (PXR) signaling pathway (AID 720659; call rule not given here); details: DPX-2 HepG2 CYP3A4-luciferase, 24 h; series mostly up to 92.3 µM
[16] = Cell Viability - LYMP2-003 (AID 965); details: LYMP2-003 lymphoblastoid cell viability; series mostly up to 92.2 µM;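 note: cells exposed to compounds for 24 h before reading; nearly all actives have a fitted effect of over 50% in size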
Outline: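 CellTiter-Glo luminescence quantified ATP loss after 24 h compound treatment of LYMP2-003 lymphoblastoid cells at 37 C. Titration series were fitted with the standard Hill equation to give AC50.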

[17] = target: Estrogen receptor (Homo sapiens) (UniProt P03372); test: qHTS assay for small molecule antagonists of estrogen receptor alpha signaling (AID 588513; active = well fitted curve in the direction sought with a large enough effect in the signal ratio, with a control signal flat, not every such curve was filed as active; the % refers to the signal ratio); details: ER-alpha-UAS-bla HEK293, beta-lactamase ratio, antagonist mode; series mostly up to 76.9 µM
Estrogen receptor (Homo sapiens), sequence (P03372 whole entry, looked up): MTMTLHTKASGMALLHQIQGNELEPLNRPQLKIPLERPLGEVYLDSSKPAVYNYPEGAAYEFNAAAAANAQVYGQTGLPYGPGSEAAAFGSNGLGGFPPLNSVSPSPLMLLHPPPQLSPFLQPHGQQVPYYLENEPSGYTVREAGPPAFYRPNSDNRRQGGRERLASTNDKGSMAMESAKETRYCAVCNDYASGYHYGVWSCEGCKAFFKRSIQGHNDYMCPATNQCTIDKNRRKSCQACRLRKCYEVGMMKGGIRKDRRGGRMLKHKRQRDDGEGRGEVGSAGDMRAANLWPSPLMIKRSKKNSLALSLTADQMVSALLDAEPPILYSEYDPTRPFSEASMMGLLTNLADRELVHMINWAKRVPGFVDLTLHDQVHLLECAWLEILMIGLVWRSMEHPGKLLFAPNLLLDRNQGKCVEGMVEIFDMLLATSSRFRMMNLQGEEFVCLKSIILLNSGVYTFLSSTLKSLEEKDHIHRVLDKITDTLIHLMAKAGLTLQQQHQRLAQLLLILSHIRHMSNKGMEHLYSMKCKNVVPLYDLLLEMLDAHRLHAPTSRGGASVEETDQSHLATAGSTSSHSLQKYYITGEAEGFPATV
Outline: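 Antagonist mode: inhibition of 0.5 nM 17-beta-estradiol-driven beta-lactamase reporter in HEK 293 ER-alpha-UAS-bla cells, 18 h at 37C, CCF4 readout after 2 h at RT. Normalised to estradiol and DMSO; titration fitted to Hill.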

[18] = target: Vitamin D3 receptor (Homo sapiens) (UniProt P11473); test: qHTS assay for small molecule agonists of vitamin D receptor signaling (AID 588543; calls by dose curve); details: HEK293T VDR-UAS-bla, beta-lactamase ratio, 16 h; series mostly up to 76.8 µM
Vitamin D3 receptor (Homo sapiens), sequence (P11473 whole entry, looked up): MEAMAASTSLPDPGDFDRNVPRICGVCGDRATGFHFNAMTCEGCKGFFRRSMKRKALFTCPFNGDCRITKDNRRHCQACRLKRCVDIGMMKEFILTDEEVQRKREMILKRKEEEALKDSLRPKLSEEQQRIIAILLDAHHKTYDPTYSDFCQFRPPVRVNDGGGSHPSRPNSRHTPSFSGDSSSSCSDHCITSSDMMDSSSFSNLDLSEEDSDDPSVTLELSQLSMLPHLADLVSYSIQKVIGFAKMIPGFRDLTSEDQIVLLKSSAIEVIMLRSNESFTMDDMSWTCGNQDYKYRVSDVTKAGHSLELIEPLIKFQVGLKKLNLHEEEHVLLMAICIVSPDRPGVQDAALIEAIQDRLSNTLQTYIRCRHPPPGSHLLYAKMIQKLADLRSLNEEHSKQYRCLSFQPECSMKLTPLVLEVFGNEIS
Outline: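 Agonist-mode beta-lactamase reporter: HEK293T VDR-UAS-bla cells in charcoal-stripped 2% FBS, compound series 16 h 37 C, CCF4 2 h RT. EC50 from Hill fit, scaled against DMSO and 50 nM calcitriol control.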

[19] = qHTS assay for small molecule activators of the p53 signaling pathway (AID 651743; active = well fitted activation curve with a large enough effect in the signal ratio, not every such curve was filed as active; the % refers to the signal ratio); details: HCT-116 p53RE-bla, beta-lactamase FRET ratio, 16 h; activation: active compounds read high
Outline: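 p53RE-bla HCT-116 cells with a stably integrated beta-lactamase reporter under p53 response elements were plated, rested 5 hours at 37 C/5% CO2, then exposed to compounds in DMSO for 16 hours at 37 C. LiveBLAzer B/G FRET substrate was read after 2 hours at room temperature.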

[20] = Cellular Toxicity (caspase-3) Jurkat (AID 655); details: Jurkat caspase-3 activation, luminescence; caspase-3 activation: at 92.2 µM (top of the series), DMSO = 0%, tamoxifen = 100%;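 note: cells exposed to compound for 16 h at 37 °C before reading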
Outline: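 Luminescent Caspase-Glo 3/7 read-out (20 min, room temperature) after 16 h compound treatment at 37 C of 5000 Jurkat cells per well. AC50 derived by Hill-equation fitting, scaled between DMSO basal and 100 uM tamoxifen stimulation.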

Row | SMILES | Potency [1] | Potency [2] [µM] | Potency [3] | caspase-3 activation [4] [%] | Potency [5] | Potency [6] | Potency [7] | outcome [8] | Potency [9] | Potency [10] | activation [11] | Potency [12] | Potency [13] | Potency [14] | outcome [15] | Potency [16] | outcome [17] | Potency [18] | activation [19] | Potency [20]
1 | OCC(CO)(CBr)CBr | > 92 µM | > 92 | inactive | -0.451 | inactive | inactive | inactive | inactive | inactive | inactive | -1.02% and -1.55% | inactive | inactive | inactive | inactive | – | – | – | – | –
2 | CCCCC(CC)COC(=O)COc1ccc(Cl)cc1Cl (configuration not stated) | > 92 µM | > 92 | inactive | 1.58 | inactive | inactive | inactive | inactive | inactive | – | – | inactive | – | inactive | inactive | inactive | inactive | inactive | -1.29% and -1.26% | –
3 | CCCCCCc1ccc(-c2ccc(C#N)cc2)cc1 | > 92 µM | > 92 | – | – | inactive | – | inactive | – | – | – | – | inactive | – | – | inactive | inactive | – | – | 1.83% | inactive
4 | CCCCNCC | > 92 µM | > 92 | inactive | – | – | inactive | – | inactive | – | inactive | – | inactive | inactive | inactive | inactive | inactive | inactive | – | – | inactive
5 | c1ccc(CSCc2ccccc2)cc1 | > 92 µM | > 92 | inactive | – | inactive | inactive | inactive | inactive | – | inactive | -0.1% | inactive | inactive | inactive | inactive | inactive | – | inactive | -0.938% | inactive
6 | COc1cc(-c2ccc(N=C=O)c(OC)c2)ccc1N=C=O | > 92 µM | > 92 | – | 2.71 | – | – | inactive | – | inactive | 2.37 µM (active) | – | – | – | inactive | inactive | – | – | inactive | – | –
7 | c1ccc2c(c1)ccc1ccccc12 | > 92 µM | > 92 | – | -0.803 | inactive | inactive | inactive | inactive | inactive | inactive | -1.69% and -0.971% | inactive | inactive | inactive | inactive | – | inactive | inactive | -2.61% and 2.1% | –
8 | CCCCC(CC)COCCCN (configuration not stated) | > 92 µM | > 92 | – | – | – | inactive | inactive | – | inactive | inactive | – | inactive | – | inactive | inactive | inactive | inactive | – | -2.34% | –
9 | OC1CCCCC1 | > 92 µM | > 92 | inactive | -0.682 | – | inactive | inactive | inactive | inactive | inactive | – | inactive | inactive | inactive | inactive | – | inactive | inactive | -2.93% | inactive
10 | Cc1ccc(C(=O)O)cc1[N+](=O)[O-] | > 92 µM | > 92 | inactive | -1.69 | inactive | – | – | inactive | inactive | – | -1.02% | inactive | – | inactive | inactive | – | inactive | inactive | – | –
11 | CCCCCCN | > 92 µM | > 92 | inactive | 1.72 | – | inactive | – | – | inactive | – | -0.245% | inactive | inactive | inactive | inactive | inactive | inactive | inactive | -1.84% | inactive
12 | C/C=C1/C(=O)C[C@H]2[C@@H]3CCC4=CC(=O)CC[C@]4(C)[C@H]3CC[C@]12C | 56.2 µM (active) | – | – | – | inactive | 50.1 µM (active) | 50.1 µM (active) | – | – | 3.76 µM (active) | – | inactive | 47.3 µM (active) | – | – | inactive | – | – | – | –
13 | c1ccc(COCc2ccccc2)cc1 | > 92 µM | > 92 | inactive | 2.76 | inactive | inactive | – | inactive | inactive | inactive | 0.253% | inactive | inactive | inactive | – | inactive | inactive | inactive | -1.51% | –
14 | Cc1ccccc1OCC1CO1 (configuration not stated) | – | > 92 | – | – | inactive | inactive | inactive | inactive | inactive | inactive | -1.53% | inactive | inactive | inactive | inactive | inactive | inactive | inactive | -0.32% | inactive
15 | CC(=O)Nc1cccc(C)c1 | > 92 µM | > 92 | – | -2.37 | – | inactive | inactive | inactive | inactive | inactive | -1.12% | inactive | inactive | inactive | inactive | – | inactive | – | 0.223% | inactive
